The results in this text go back to ChEMBL document CHEMBL3988442, “University of Dundee, Small-Polar-MMV Screening Library” (2021).

In all, about 48,000 compounds went through this assay and about 13,000 (27%) showed an effect of 50% or more. The list shows a part of the results.

For this assay, the system named is Wolbachia pipientis. Description: Anti-Wolbachia Cell-Based Screen. It counts as functional. Also on record: scale not given: in the data most compounds retested in dose-response had high values. The conditions noted are these: 5 µM.
`Cc1nc2c(c(C)c1CC(=O)NC(C)c1ccccc1)c(=O)[nH]n2C` (centres undefined): the “Percent Effect” value turned out to be -24.46%.

As for `CCc1nc(N)nc(NCc2cnn3cccnc23)c1C`, the “Percent Effect” value is recorded as -10.8%.

Take `Cn1cc(C(C)(O)CNC(=O)c2cc(Br)cn2C)cn1` (centres undefined): the “Percent Effect” value was 0.5421%.

With `COc1cccc(Cc2nnc(SC3CCOC3=O)o2)c1` (centres undefined), the “Percent Effect” value is recorded as -7.418%.

Consider `CNc1cc2c(nn1)CCN(C(=O)c1cccc3c1OCCO3)C2`, for which the “Percent Effect” value is reported as 94.51%.

Consider `CCN(CC(=O)N(C)C)C(=O)c1ccc(-c2nc(C)cs2)cc1`, for which the “Percent Effect” value came to 133.8%.

In the case of `Cc1nn2c(N3CCC(O)CC3)cc(-c3ccccc3)nc2c1C`, the “Percent Effect” value was 1.799%.

Regarding `Cc1ccc(-c2cn(C3CCN(C(=O)[C@H]4CCCO4)CC3)nn2)cc1`, the “Percent Effect” value is -12.17%.

As to `O=C(O)C(F)(F)F.O=C1CCC2(CCN(c3ncc(F)cn3)CC2)N1Cc1ccncc1`, the “Percent Effect” value is -48.93%.

With `CC(C)OC(=O)CC(NC(=O)CCn1cccn1)c1ccccc1` (centres undefined), the “Percent Effect” value is given as -19.71%.

Take `CCc1nccn1C1CCCN(C(=O)c2ccc(C(N)=O)cn2)C1` (centres undefined): the “Percent Effect” value is recorded as 6.395%.

As to `NC(=O)CN(C(=O)Cc1ccc(C(F)(F)F)cc1)C1CCCC1`, the “Percent Effect” value is 1.7%.

For the compound `COCCc1noc(CN2CC(n3nc(C)cc3C)C2)n1`, the “Percent Effect” value came to 87.49%.

As to `CCCn1ncc(CN(CCN(C)C)Cc2ccsc2)c1C`, the “Percent Effect” value came to 0.1145%.

In the case of `CC(C)CS(=O)(=O)CC(=O)NC1CCCCNC1=O` (centres undefined), the “Percent Effect” value was determined as 105%.

Take `O=C(C1CC(F)(F)C1)N1C[C@@H]2CN(Cc3ccoc3)CCO[C@@H]2C1`: the “Percent Effect” value stood at 97.76%.

With `Cc1nn2cc(CCNC(=O)c3cc(C(C)C)no3)nc2s1`, the “Percent Effect” value was -4.133%.

With `Cc1ccc(NC(=O)Cc2c(C)nc3c(c2C)c(=O)[nH]n3C)cc1F`, the “Percent Effect” value was -4.371%.

`Cc1ccc(C(=O)NCc2ccnc(N3CCN(C)CC3)c2)cn1`: the “Percent Effect” value was -19.75%.

On to `CCOCC(=O)Nc1nccn1Cc1ccc(Br)cc1`, for which the “Percent Effect” value was -3.698%.

Consider `CC(=O)N1CCOC(CNC(=O)c2cccc(CCC(C)(C)O)c2)C1` (centres undefined), for which the “Percent Effect” value is on record as 13.88%.

`O=C1C[C@H]2CC[C@@H](CN1)N2C(=O)Cc1ccsc1`: the “Percent Effect” value is recorded as 116.9%.

Take `Cc1c(CNCc2nn(-c3ccccc3)c3c2CCC3)cc(C#N)n1C`: the “Percent Effect” value came to -12.67%.

On to `CCN(CC)C(=O)N1CCN(C2=NCC(C)S2)CC1` (centres undefined), for which the “Percent Effect” value was -3.513%.

For the compound `CC1=C[C@@H](CNS(C)(=O)=O)[C@H](C(C)C)C[C@H]1CC(=O)NCCN(C)C`, the “Percent Effect” value was 5.044%.

Regarding `CSc1ccsc1C(=O)NS(=O)(=O)c1cccc(C#N)c1`, the “Percent Effect” value is listed as -50.61%.

In the case of `Cc1nc(Cn2cc(I)cc(C)c2=O)oc1C`, the “Percent Effect” value is on record as 3.254%.

Turning to `COC(=O)[C@@H]1Cc2c[nH]c3cccc(c23)[C@H](CC(C)C)N1`, the “Percent Effect” value was -15.46%.

Consider `COc1ccc(NC(=O)N2CCC(c3noc(C)n3)CC2)cc1C`, for which the “Percent Effect” value amounted to -0.09079%.
